For ten compounds, % Hoechst-high responders, % tubulin-high responders and toxicity results are on record in PubChem BioAssay AID2205 (University of Pittsburgh Molecular Library Screening Center, 2009).

Molecules are shown by their SMILES. Screen size: about 200,000 compounds; about 1,600 (0.8%) were called active.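 The calls were made as follows: active = plate Z-score above 3 for both tubulin-high and condensed-nucleus cell shares, with cell loss under 80%, at 10 µM; inactive = the rest, inconclusive results apart.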 The list comes from a sample in which actives are over-represented; it also holds similar structures and randomly drawn compounds.

The nature of the experiment: tubulin staining increase by stabilizing compounds – imaging, high-content imaging, primary screen (AID 2205).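 As to % tubulin-high responders: anti alpha tubulin signal scored within the nucleus-defined area of each cell.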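 As to toxicity: 0% = mean cell density of plate MIN control wells and 100% = no cells.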 Conditions: HeLa tubulin immunostaining HCS, 24 h, at 10 µM; % Hoechst-high responders: measured here: nuclear condensation Hoechst responders, stronger effect = higher value; % tubulin-high responders: stronger effect = higher value; toxicity: measured here: cytotoxicity by cell density.
Take `C[N+]12CN3CN(CN(C3)C1)C2`: the % Hoechst-high responders was found to be 0.953%, the % tubulin-high responders was 7.11% (inactive) and the toxicity worked out at 4.73%.

With `COc1cc(-n2c(=S)[nH]c3ccc(C)cc3c2=O)c(Cl)cc1Cl`, the % Hoechst-high responders turned out to be 23.7%, the % tubulin-high responders was 12.4% (active) and the toxicity stood at 29%.

Turning to `Cc1cc(C)cc(NC(=S)NC2CC3CCCC(C2)N3Cc2cccs2)c1` (stereo not given), the % Hoechst-high responders turned out to be 1.98%, the % tubulin-high responders is 3.91% (inactive) and the toxicity was 8.8%.

As for `Cc1cccc2c(CCN)c[nH]c12`, the % Hoechst-high responders came to 2.2%, the % tubulin-high responders was 2.61% (inactive) and the toxicity is 4.06%.

Take `O=C(c1cc(-c2ccncc2)nc2ccccc12)N1CCC2(CC1)OCCO2`: the % Hoechst-high responders turned out to be 1.52%, the % tubulin-high responders is 3.12% (inactive) and the toxicity was 6.16%.

For `CN1CCN(C(=O)COc2ccc(C(C)(C)C)cc2Br)CC1`, the % Hoechst-high responders amounted to 1.35%, the % tubulin-high responders is 1.46% (inactive) and the toxicity turned out to be 9.25%.

Take `O=C(O)CCn1cc(C=C2C(=O)NC(=S)NC2=O)c(-c2cccc(Br)c2)n1`: the % Hoechst-high responders was found to be 1.76%, the % tubulin-high responders is 1.65% (inactive) and the toxicity came out at 3.44%.

For `Cc1cccc(-n2c(C)nc3cc(C(=O)N4CCC5(CC4)OCCO5)ccc32)c1`, the % Hoechst-high responders was determined as 32.4%, the % tubulin-high responders is 48.1% (active) and the toxicity worked out at 34.2%.

Take `Cc1ccc(-c2cc(C(=O)N3CCC4(CC3)OCCO4)no2)cc1`: the % Hoechst-high responders stood at 2.17%, the % tubulin-high responders was 2.98% (inactive) and the toxicity amounted to 5.89%.

`CC(Cc1cccs1)NCc1ccc(Cl)cc1` (stereo not given): the % Hoechst-high responders came out at 2.36%, the % tubulin-high responders was 3.24% (inactive) and the toxicity amounted to 0.83%.
